Bioassay records: PubChem, Sanford-Burnham Center for Chemical Genomics
Shown are actives, neighbours in structure and some others; about 4% of the full set was active somewhere.
TWEAK Fn14 block: blocks TWEAK-Fn14 interaction in a reporter cell assay | inhibition, % at 10 µM | hit rate 2% among 360,000 | TWEAK-stimulated Fn14 reporter cells, luciferase luminescence, 8 h; in the data active = inhibition above about 50%
CF NFkB block: blocks PAF-induced NF-kB reporter in cystic fibrosis cells | AID 588850 | KKLEB NF-kB-GFP reporter, GFP fluorescence overnight | hit rate 0.86% among 360,000 | inhibition, % at 5 µM;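 active = at least 50% inhibition at 5 µM, scaled per plate between neutral and stimulator controls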;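 also: PAF is a Pseudomonas aeruginosa culture filtrate used as stimulus; plate controls were PAF-stimulated DMSO wells for no effect and unstimulated DMSO wells for full effect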
Peg3 promoter: Peg3 promoter activity inhibition; AID 588405; hit rate 1.7% among 360,000; HeLa PEG-Prom luciferase reporter, luminescence, overnight; inhibition, % at 20 µM;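 active = inhibition of at least 50% at 20 µM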
KKLEB tox: CF airway cell cytotoxicity counter-screen | KKLEB CF airway cells viability, ATPlite luminescence, overnight; stronger effect = lower value; cells stimulated with P. aeruginosa culture filtrate | activity change (cytotoxicity), % at 5 µM | hit rate 0.36% among 360,000 | AID 602141;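 active = corrected activity change at or below -50% at 5 µM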
HIF-2a inh: blocks HIF-2a reporter activity; 786-0 RCC cells HIF-2a reporter, luciferase luminescence, overnight; inhibition, % at 18.8 µM; hit rate 0.72% among 360,000;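 active = inhibition of the luminescence signal of 40% or more relative to plate controls, in a single-dose primary screen at 18.75 µM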
TROY signal inh: blocks TROY-dependent signaling in reporter cells; Q293 LMP1-TROYcd NF-kB luciferase reporter, 4 h; inhibition, % at 10 µM; hit rate 0.98% among 360,000; AID 1347056;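 active = compounds whose plate-normalised and pattern-corrected inhibition of the luciferase reporter signal at the single screening dose is 50% or more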
Mdm2-MdmX confirm: Mdm2/MdmX (human) interaction inhibition, confirmed; inhibition, % at 8 µM; SaOS-2 split-luciferase Mdm2/MdmX complementation, luminescence; shares compounds with HIF-2a inh; hit rate 99% among 740;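 active = mean inhibition of the luminescence signal across two replicates at or above 26 percent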
Target sequence (O15151 whole entry, looked up): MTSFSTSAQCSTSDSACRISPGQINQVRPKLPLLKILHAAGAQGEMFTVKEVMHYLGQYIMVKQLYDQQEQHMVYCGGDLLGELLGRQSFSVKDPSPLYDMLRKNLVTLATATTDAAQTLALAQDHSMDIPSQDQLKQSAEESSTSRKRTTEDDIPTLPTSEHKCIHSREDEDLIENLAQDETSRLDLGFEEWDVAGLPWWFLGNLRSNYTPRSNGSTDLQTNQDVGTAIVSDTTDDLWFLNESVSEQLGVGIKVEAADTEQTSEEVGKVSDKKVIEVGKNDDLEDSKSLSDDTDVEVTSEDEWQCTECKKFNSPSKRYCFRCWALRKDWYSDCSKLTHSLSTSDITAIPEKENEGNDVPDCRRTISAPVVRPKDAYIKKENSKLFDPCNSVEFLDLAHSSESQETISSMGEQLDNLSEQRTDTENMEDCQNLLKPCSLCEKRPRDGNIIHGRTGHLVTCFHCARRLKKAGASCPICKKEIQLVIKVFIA
Target sequence (Q00987 whole entry, looked up): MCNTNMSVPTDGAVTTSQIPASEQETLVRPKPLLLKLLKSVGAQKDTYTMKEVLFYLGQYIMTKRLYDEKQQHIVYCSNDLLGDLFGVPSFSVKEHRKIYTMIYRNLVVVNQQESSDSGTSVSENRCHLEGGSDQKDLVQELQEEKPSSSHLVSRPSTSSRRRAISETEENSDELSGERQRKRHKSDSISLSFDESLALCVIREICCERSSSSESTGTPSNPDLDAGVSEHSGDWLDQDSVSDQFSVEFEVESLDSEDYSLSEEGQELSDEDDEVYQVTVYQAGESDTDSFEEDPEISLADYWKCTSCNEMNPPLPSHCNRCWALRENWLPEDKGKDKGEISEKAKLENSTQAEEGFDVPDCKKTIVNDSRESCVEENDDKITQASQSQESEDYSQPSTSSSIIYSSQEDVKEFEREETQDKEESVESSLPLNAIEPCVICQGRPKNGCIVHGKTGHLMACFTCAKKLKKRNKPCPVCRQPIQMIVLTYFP
HIF-2a conf: HIF-2a inhibition, single concentration confirmation; shares compounds with HIF-2a inh; 786-0 RCC cells, HIF-2a luciferase reporter luminescence, overnight; inhibition, % at 18.8 µM; hit rate 56% among 1,800; AID 651580;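 active = mean inhibition across four replicates of at least 40 percent at the single tested concentration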
HIF-1a cs: counter-screen for HIF-2a inhibitors: HIF-1a inhibition in MiaPaCa-2 cells; shares compounds with HIF-2a inh; MiaPaCa-2 HIF-1a luciferase reporter, desferoxamine, overnight; inhibition, % at 18.8 µM; hit rate 72% among 1,800; AID 651589;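 active = mean inhibition of the reporter signal across four replicates at the single tested dose of 50% or more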
Active calls of the source: *; · = not tested or not shown.

SMILES	TWEAK Fn14 block	CF NFkB block	Peg3 promoter	KKLEB tox	HIF-2a inh	TROY signal inh	HIF-2a conf	HIF-1a cs	others
Cc1cc(=O)[nH]c(N/N=C/c2ccccn2)n1	-4	25	19	-3	-97	-7	·	·
CCCn1c(C)cc(C(=O)COC(=O)c2ccc[nH]c2=O)c1C	80*	-5	-6	-10	42*	72*	36	14
COc1ccc(S(=O)(=O)N2CCCC2C(=O)Nc2ccc(C)cc2)cc1 (stereo not drawn)	-12	-15	-4	6	0	8	·	·
CN(Cc1ccccc1)C(NC(=O)c1ccccc1)C(Cl)(Cl)Cl (stereo not drawn)	-12	-6	16	0	-6	-16	·	·
CCOC(=O)CC(NC(=O)C(CC)c1ccccc1)c1ccccc1Cl (stereo not drawn)	14	-16	17	9	14	11	·	·
N#Cc1ccccc1Cn1cc(/C=C/[N+](=O)[O-])c2ccccc21	50	40	106*	-20	96*	24	97*	105*
CCS(=O)(=O)N1CCC(N2CCC(C)CC2)CC1	3	12	18	-8	7	8	·	·
COc1cc(NC(=O)COC(=O)/C=C/c2ccc(O)c(OC)c2)cc(OC)c1	1	-11	14	14	6	10	·	·
CCC1(C(=O)OC)CCc2c(cc(OC)c3ccccc23)C1=O (stereo not drawn)	-6	26	4	-6	55*	28	-2	-20
Cc1nn(-c2ccccc2)c(Cl)c1/C=N/NC(N)=O	-26	-8	-23	-13	-88	-47	·	·
O=C(c1ccc(-c2ccccc2)cc1)c1ccccc1C(=O)N1CCOCC1	14	-14	-23	-11	-22	-1	·	·
CCCN(CC(=O)Nc1ccccc1C)C(=O)c1oc2ccc(OCC)cc2c1C	-34	6	12	-7	13	2	·	·
Cc1cc(N2CC(C)OC(C)C2)nc(C(C)C)n1 (stereo not drawn)	2	10	8	3	16	16	·	·
CC(C)c1ccc(-c2cc(C(=O)N3N=C(C(F)F)CC3(O)C(F)F)c3ccccc3n2)cc1 (stereo not drawn)	28	6	-148	2	-228	-11	·	·
NCCCCCc1nnc(SCc2ccccc2Cl)o1	3	-20	13	-1	68*	-1	83*	68*
O=C(NCc1ccccc1)c1c(Cl)nc(Cl)c(Cl)c1Cl	93*	27	102*	-33	37	66*	·	·	Mdm2-MdmX confirm=103*
O=C(Nc1cccc(Cl)c1N1CCCC1)c1ccc([N+](=O)[O-])o1	-16	10	10	-3	7	24	·	·
Cc1cc(CSc2ccccc2)ccc1NC(=O)c1ccc(C)c([N+](=O)[O-])c1	-39	7	-2	-12	11	-9	·	·
O=Cc1ccc(-c2cccs2)s1	-18	3	-89	-19	44*	4	52*	-13
Cc1cc(Cl)n2c(nc3cc(F)c(F)cc32)c1C#N	69*	89*	110*	-69*	95*	36	58*	100*
CCOC(=O)Cc1csc(NC(=S)NC(=O)c2ccc([N+](=O)[O-])cc2)n1	-8	15	9	8	63*	-12	71*	-14
Cc1ccc(-c2nnc(N3CCN(C(=O)COc4cccc(C)c4)CC3)c3ccccc23)cc1	-12	5	14	-2	7	35	·	·
NS(=O)(=O)c1ccc(N/N=C2/CCCCC2C2CCCCC2)c([N+](=O)[O-])c1 (stereo not drawn)	-5	-4	40	-11	55*	-22	2	104*
Cc1sc(NC(=O)c2ccco2)nc1-c1ccccc1	34	19	-233	-10	-160	11	·	·
COc1cc2c(c(OC)c1OC)-c1c(cc3c(c1OC)OCO3)C[C@H](C)[C@@](C)(O)C2	13	-13	1	7	14	-12	·	·
SMILES	TWEAK Fn14 block	CF NFkB block	Peg3 promoter	KKLEB tox	HIF-2a inh	TROY signal inh	HIF-2a conf	HIF-1a cs	others
N#Cc1c(NC(=O)CCCC(=O)O)sc2c1CCCCC2	-9	-9	-157	-8	63*	1	67*	18
Cc1ccc(C2=NN(C(=O)CCl)C(c3ccco3)C2)o1 (stereo not drawn)	55*	27	69*	-17	11	-2	·	·	Mdm2-MdmX confirm=103*
CCOC(=O)[C@]12CCCC=C1N(Cc1ccccc1)C(=O)[C@H](CC(=O)NCCCOC)C2	·	·	·	·	9	·	·	·
COc1ccc2c(c1)-c1c(ssc1=S)C(C)(C)N2	92*	81*	4	-34	24	50*	·	·	Mdm2-MdmX confirm=95*
Cc1cc(NC(=O)c2ccc3c(c2)C(=O)N(C(C)(C)C)C3=O)no1	-6	2	-54	12	3	-20	·	·
CCC(C)NC(=O)CCc1c(C)nc2c(c(C)nn2-c2ccccc2)c1C (stereo not drawn)	13	-8	16	5	14	18	·	·
O=C(N/N=C/c1ccc(OC(=O)c2ccco2)cc1)c1ccccn1	15	-27	-138	6	-165	-23	·	·
NC1=NC[C@H](CC2CCCCC2)N1CCc1cc(C(F)(F)F)cc(C(F)(F)F)c1	-16	9	101*	-15	98*	-1	-5	106*	Mdm2-MdmX confirm=100*
COCCn1c(C)cc(C(=O)COC(=O)c2n[nH]c3ccccc23)c1C	86*	10	-10	-59*	47*	54*	45*	31
Cc1ccc(OCCn2cc(C(=S)N3CCCC3)c3ccccc32)cc1C	-81	-17	22	-2	-27	0	·	·	Mdm2-MdmX confirm=100*
O=C(O)c1ccc(N/N=C/c2c[nH]c3ccccc23)cc1	-16	16	67*	-1	51*	53*	78*	60*
O=c1c2cn(Cc3ccc(F)cc3)c3ccccc3c-2nn1Cc1ccc(F)cc1	-22	-9	3	2	9	-11	·	·
COc1ccc(-n2ncc(Cl)c(Cl)c2=O)cc1	98*	89*	105*	-78*	95*	56*	96*	107*	Mdm2-MdmX confirm=102*
